Source: PMC5540273 (PLoS ONE, 2017)
Values joined by “and” are separate entries in the source; they are usually repeats but may differ in a detail not shown here. Identical values can stand only once. Like-named read-outs stand apart in the source and are kept apart here.

Assays:
PRKCD = details: concentration: 1 μM, replicates: in singlicate, n = 1
PRKCE = details: concentration: 1 μM, replicates: in singlicate, n = 1
PRKCH = details: concentration: 1 μM, replicates: in singlicate, n = 1
PRKCI = details: concentration: 1 μM, replicates: in singlicate, n = 1
PRKCQ = details: concentration: 1 μM, replicates: in singlicate; n = 1
PRKD1 = details: concentration: 1 μM, replicates: in singlicate, n = 1
PRKD2 = details: concentration: 1 μM, replicates: in singlicate, n = 1
PRKD3 = details: concentration: 1 μM, replicates: in singlicate, n = 1
PRKG1 = details: concentration: 1 μM, replicates: in singlicate, n = 1
PRKG2 = details: concentration: 1 μM, replicates: in singlicate, n = 1
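Further: KINOMEscan kinase panel screen.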

SMILES	%Inh (PRKCD) [%]	%Inh (PRKCE) [%]	%Inh (PRKCH) [%]	%Inh (PRKCI) [%]	%Inh (PRKCQ) [%]	%Inh (PRKD1) [%]	%Inh (PRKD2) [%]	%Inh (PRKD3) [%]	%Inh (PRKG1) [%]	%Inh (PRKG2) [%]	%Inh (PRKCD; 1 µM)	%Inh (PRKCE; 1 µM)	%Inh (PRKCH; 1 µM)	%Inh (PRKCI; 1 µM)	%Inh (PRKD1; 1 µM)	%Inh (PRKD2; 1 µM)	%Inh (PRKD3; 1 µM)	%Inh (PRKG1; 1 µM)	%Inh (PRKG2; 1 µM)
O=C(NCCCN1CCCC1=O)c1cnc(NCc2cc(Cl)ccc2Cl)nc1NC1CCNCC1	13	40	0	0	0	3	0	29	0	0	–	–	–	–	–	–	–	–	–
C[C@@H]1CCN(C(=O)CO)C[C@@H]1N(C)c1ncnc2[nH]ccc12	22	54	0	0	0	17	6	7	95.3	0	–	–	–	–	–	–	–	–	–
c1ccc(-c2ccc3c(-c4ccnc(Nc5ccc6c(c5)OCCO6)n4)cnn3n2)cc1 [GW818941]	1	0	9	9	37	0	18	16	42	0	–	–	–	–	–	–	–	–	–
O=c1cc(N2CCOCC2)nc2n(Cc3cccc(Cl)c3)ccn12 [GSK2296823]	0	8	0	22	0	0	0	15	0	0	–	–	–	–	–	–	–	–	–
Cl.Fc1ccccc1COc1ccc(Nc2ncnc3ccc(-c4nnc(C(F)(F)F)o4)cc23)cc1Cl [GW424170]	0	0	2	15	0	0	0	0	0	4	–	–	–	–	–	–	–	–	–
CCC(CC)(CC)n1cnc2c(N)ncnc21 [SKF-97620]	8	47	20	16	0	0	8	0	14	3	–	–	–	–	–	–	–	–	–
Cl.Cl.c1ccc(-c2cc3ccncc3cc2OC2CCNCC2)cc1 [GSK1122999]	33	82	86	21	21	15	7	0	0	0	–	–	–	–	–	–	–	–	–
COc1ccc(NC(=O)Nc2ccc(C)c(-c3ccc(C(=O)Nc4ccncc4)cc3)c2)cc1 [GSK1398475]	0	3	0	0	0	0	11	5	0	0	–	–	–	–	–	–	–	–	–
CS(=O)(=O)CCNCc1nc(-c2ccc3ncnc(Nc4ccc(OCc5cccc(F)c5)c(Cl)c4)c3c2)cs1.Cl [GW583340]	0	0	0	13	0	0	2	3	0	0	–	–	–	–	–	–	–	–	–
C[C@H]1CC[C@@H](C(=O)Nc2ccccc2)CN1c1cc(-c2ccc3c(N)n[nH]c3c2)nc(N)n1 [GSK2283293]	0	0	24	24	4	0	4	0	0	4	–	–	–	–	–	–	–	–	–
COc1ccc(-c2nc3n(c2-c2ccncc2)CCC3)cc1 [SKF-104493]	–	–	–	–	0	–	–	–	–	–	0% and 8%	45% and 8%	6% and 7%	0% and 50%	0% and 3%	2% and 16%	0% and 27%	32% and 7%	1% and 18%
CC(=O)Nc1n[nH]c2ncc(-c3ccccc3)cc12 [SB-548492]	7	17	10	0	0	0	0	0	30	20	–	–	–	–	–	–	–	–	–
Oc1ccc2ncnc(Nc3ccc(OCc4ccccc4)cc3)c2c1 [GI262866]	0	0	6	27	15	0	0	30	0	0	–	–	–	–	–	–	–	–	–
FC(F)(F)c1ccc(-c2nn3ncccc3c2-c2ccnc(Nc3cccc(C(F)(F)F)c3)n2)cc1 [GW828205]	16	0	0	30	0	7	6	0	5	16	–	–	–	–	–	–	–	–	–
O=C(c1ccc(-c2cc(-c3c[nH]nc3-c3ccccn3)ccn2)cc1)N1CCCC1 [GW792479]	12	0	0	100	0	0	0	0	13	0	–	–	–	–	–	–	–	–	–
COc1cc2ncnc(Nc3ccc(OCc4ccccc4Br)c(Cl)c3)c2cc1OC.Cl [GI261590]	0	8	0	33	100	4	0	0	0	0	–	–	–	–	–	–	–	–	–
FC(F)(F)c1ccc(-c2cc(-c3c[nH]nc3-c3ccccn3)ccn2)cc1 [GW599550]	0	6	21	23	16	23	16	17	4	2	–	–	–	–	–	–	–	–	–

SMILES	%Inh (PRKCD) [%]	%Inh (PRKCE) [%]	%Inh (PRKCH) [%]	%Inh (PRKCI) [%]	%Inh (PRKCQ) [%]	%Inh (PRKD1) [%]	%Inh (PRKD2) [%]	%Inh (PRKD3) [%]	%Inh (PRKG1) [%]	%Inh (PRKG2) [%]	%Inh (PRKCD; 1 µM)	%Inh (PRKCE; 1 µM)	%Inh (PRKCH; 1 µM)	%Inh (PRKCI; 1 µM)	%Inh (PRKD1; 1 µM)	%Inh (PRKD2; 1 µM)	%Inh (PRKD3; 1 µM)	%Inh (PRKG1; 1 µM)	%Inh (PRKG2; 1 µM)
CN1CCC(n2cnc(-c3ccc(F)cc3)c2-c2ccnc(NC3CCNCC3)n2)CC1 [SB-229482]	1	27	0	0	13	0	0	0	0	17	–	–	–	–	–	–	–	–	–
CS(=O)(=O)CCNCc1ccc(-c2ccc3ncnc(Nc4ccc(OCc5ccccc5)c(Cl)c4)c3c2)o1.Cl [GW574783]	0	10	27	13	20	4	12	0	0	0	–	–	–	–	–	–	–	–	–
Clc1cccc(-c2nc(Nc3ccncc3)c3ccccc3n2)c1 [GW873004]	24	16	50	17	0	47	45	44	16	7	–	–	–	–	–	–	–	–	–
Cc1cccc(-c2nc(Nc3ccc4[nH]nnc4c3)c3ccccc3n2)n1 [GW867587]	0	7	0	0	0	94.2	98.1	66	0	0	–	–	–	–	–	–	–	–	–
Fc1cccc(COc2ccc(Nc3ncnc4cc[nH]c34)cc2Cl)c1	14	0	0	12	10	0	25	0	2	13	–	–	–	–	–	–	–	–	–
Nc1n[nH]c2nnc(-c3ccccc3)cc12 [SB-517389]	0	9	23	18	0	0	0	0	0	0	–	–	–	–	–	–	–	–	–
COc1cc2c(Nc3cccc(NC(=O)c4ccccc4)c3)ncnc2cc1OCCCN1CCOCC1 [GSK223810]	18	13	10	8	22	2	4	5	8	0	–	–	–	–	–	–	–	–	–
Cn1ccc2ncnc(Oc3ccc(NC(=O)Nc4cccnc4)c(Cl)c3)c21	13	0	6	0	28	0	8	0	0	0	–	–	–	–	–	–	–	–	–
CSc1nn2c(=O)cc(N3CCOCC3)nc2n1Cc1cccc(Cl)c1Cl [GSK2347225]	5	6	23	27	0	0	8	0	25	0	–	–	–	–	–	–	–	–	–
CC(C)(C)OC(=O)NC1CCCN(c2cc(-c3ccc4c(N)n[nH]c4c3)nc(N)n2)C1 (stereo not drawn) [GSK2286096]	0	12	0	0	0	0	15	0	0	70	–	–	–	–	–	–	–	–	–
Nc1nc(-c2cccnc2)c(-c2ccnc3ccccc23)s1 [GW684083]	0	0	31	21	4	24	34	0	0	0	–	–	–	–	–	–	–	–	–
Nc1nc(-c2ccc3c(N)n[nH]c3c2)cc(N2CCCCC2)n1 [GSK2228768]	0	0	0	6	17	0	4	6	0	8	–	–	–	–	–	–	–	–	–
COc1ccc(Nc2nccc(N3CCC(NC(=O)c4cccc(NC(C)=O)c4)C3)n2)cc1 (stereo not drawn) [GSK1379732]	8	16	17	5	25	13	20	11	2	11	–	–	–	–	–	–	–	–	–
COC(=O)c1cccc(NC(=O)NCCNc2ccnc(Nc3ccc(F)cc3)n2)c1 [GSK1379883]	0	6	34	24	0	21	35	0	7	0	–	–	–	–	–	–	–	–	–
OCCOCCn1ccc2ncnc(Nc3ccc(Oc4cccc(Cl)c4)c(Cl)c3)c21	28	2	0	0	0	0	0	0	4	0	–	–	–	–	–	–	–	–	–
Cl.O=S(=O)(c1cccc(F)c1)c1ccc(Nc2ncnc3cc(Br)sc23)cc1Cl [GSK306886]	0	45	0	0	0	7	13	4	0	23	–	–	–	–	–	–	–	–	–
